From PubChem BioAssay (EPA / NIEHS)
“And” between values parts separate entries of the source, which are not always exact repeats. Equal entries are not always repeated. Some compounds were tested as several samples or in several runs, with calls that do not always agree. The source made the active and inactive calls. Rule for the calls: active = hit-call score of the fitted dose curve at least 0.9, where 1 is the maximum; inactive = score below 0.9.

Columns and labels:
[1] = read-out: C-C motif chemokine 2 (Homo sapiens) (UniProt P13500); assay: BSK_KF3CT_MCP1: BioMAP Diversity Plus: KF3CT Assay for Monocyte Chemoattractant Protein 1 (MCP1/CCL2) Biomarker Activity (AID 2283073); conditions: primary human keratinocytes with fibroblasts; actives raise or lower the signal
Outline: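 ELISA readout of MCP-1 after 24 h chemical dosing of a human skin primary co-culture of keratinocytes and foreskin fibroblasts. Activity was fitted in both directions against DMSO.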

[2] = read-out: Matrix Metallopeptidase 9 (MMP9), MMP9 (gene 4318); assay: BSK_KF3CT_MMP9: BioMAP Diversity Plus: KF3CT Assay for Matrix Metallopeptidase 9 (MMP9) Biomarker Activity (AID 2283074); conditions: primary human keratinocytes with fibroblasts; actives raise or lower the signal;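 for AC50: MMP9 protein level quantified by ELISA in the co-culture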
Outline: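 Human keratinocyte/foreskin fibroblast co-culture; compound added; 24 h; MMP-9 by ELISA; bidirectional fit vs DMSO baseline.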

[3] = read-out: urokinase plasminogen activator (uPA), PLAU (gene 5328); assay: BSK_KF3CT_uPA: BioMAP Diversity Plus: KF3CT Assay for urokinase plasminogen activator (uPA) Biomarker Activity (AID 2283075); conditions: primary human keratinocytes with fibroblasts; actives raise or lower the signal
Outline: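 ELISA readout of uPA, analyzed for signal gain or loss relative to DMSO, from a human primary keratinocyte–foreskin fibroblast co-culture measured 24 h after chemical treatment.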

CD40, CD40 (gene 958) = assay: BSK_LPS_CD40: BioMAP Diversity Plus: LPS Assay for CD40 Biomarker Activity (AID 2283076); conditions: primary human HUVEC with PBMC; actives raise or lower the signal
Outline: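 Cells were dosed, incubated 24 h, then assayed for CD40 by ELISA. Gain or loss of signal was analysed relative to DMSO controls. The culture paired human umbilical vein endothelium with peripheral blood mononuclear cells.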

[4] = read-out: E-selectin (Homo sapiens) (UniProt P16581); assay: BSK_LPS_Eselectin: BioMAP Diversity Plus: LPS Assay for Eselectin Biomarker Activity (AID 2283077); conditions: primary human HUVEC with PBMC; actives raise or lower the signal
Outline: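 Primary human vascular co-culture (endothelium plus PBMC) was dosed with chemical, then E-selectin quantified by ELISA at 24 h. Endpoint values derive from bidirectional curve fitting relative to DMSO.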

[5] = read-out: Interleukin-8 (IL8), CXCL8 (gene 3576); assay: BSK_LPS_IL8: BioMAP Diversity Plus: LPS Assay for Interleukin-8 (IL8) Biomarker Activity (AID 2283078); conditions: primary human HUVEC with PBMC; actives raise or lower the signal
Outline: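 Readout is IL-8 by ELISA, taken 24 h after compounds were added to LPS-stimulated endothelial/PBMC co-cultures. Both increases and decreases relative to DMSO control were scored through bidirectional fitting.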

[6] = BSK_LPS_SRB: Viability Assessment in the BioMAP Diversity Plus: LPS Assay (AID 2283079); conditions: primary human HUVEC with PBMC;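 note: total protein by sulforhodamine B absorbance as a cytotoxicity measure; measured one day after compound addition; fitted in both directions against DMSO so loss or gain of signal counts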
Outline: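 Readout is SRB absorbance at 560 nm (0.1% stain, TCA-fixed parallel cultures) as a total-protein cytotoxicity measure. Cells: primary human umbilical vein endothelium plus peripheral blood mononuclear cells, 24 h after chemical exposure; DMSO served as baseline.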

[7] = read-out: Interleukin-1 alpha (IL1a), IL1A (gene 3552); assay: BSK_LPS_IL1a: BioMAP Diversity Plus: LPS Assay for Interleukin-1 alpha (IL1a) Biomarker Activity (AID 2283080); conditions: primary human HUVEC with PBMC; actives raise or lower the signal
Outline: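 ELISA read-out of IL-1 alpha from a human primary vascular co-culture (endothelium plus PBMC) under LPS, sampled 24 hours post-dosing. Activity was fitted in both directions relative to DMSO controls.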

[8] = read-out: Monocyte Chemoattractant Protein-1 (MCP1), CCL2 (gene 6347); assay: BSK_LPS_MCP1: BioMAP Diversity Plus: LPS Assay for Monocyte Chemoattractant Protein-1 (MCP1) Biomarker Activity (AID 2283081); conditions: primary human HUVEC with PBMC; actives raise or lower the signal;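 for AC50: secreted MCP-1 protein quantified by ELISA in culture supernatant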
Outline: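 Human endothelial–PBMC co-cultures were dosed with chemical, then LPS-driven MCP-1 levels were quantified by ELISA at 24 h. Activity in either direction was fitted versus DMSO negative control.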

[9] = BSK_LPS_PGE2: BioMAP Diversity Plus: LPS Assay for Prostaglandin E2 (PGE2) Biomarker Activity (AID 2283082); conditions: primary human HUVEC with PBMC; actives raise or lower the signal;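 for AC50: secreted prostaglandin E2 measured by ELISA in LPS-stimulated co-culture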
Outline: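 Endpoint derived from bidirectional curve fitting versus DMSO of ELISA-measured PGE2 in LPS-stimulated human primary vascular co-culture (HUVEC with PBMC) harvested at 24 h.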

Measured: AC50

Chain of E-selectin (Homo sapiens) (P16581 whole entry, looked up): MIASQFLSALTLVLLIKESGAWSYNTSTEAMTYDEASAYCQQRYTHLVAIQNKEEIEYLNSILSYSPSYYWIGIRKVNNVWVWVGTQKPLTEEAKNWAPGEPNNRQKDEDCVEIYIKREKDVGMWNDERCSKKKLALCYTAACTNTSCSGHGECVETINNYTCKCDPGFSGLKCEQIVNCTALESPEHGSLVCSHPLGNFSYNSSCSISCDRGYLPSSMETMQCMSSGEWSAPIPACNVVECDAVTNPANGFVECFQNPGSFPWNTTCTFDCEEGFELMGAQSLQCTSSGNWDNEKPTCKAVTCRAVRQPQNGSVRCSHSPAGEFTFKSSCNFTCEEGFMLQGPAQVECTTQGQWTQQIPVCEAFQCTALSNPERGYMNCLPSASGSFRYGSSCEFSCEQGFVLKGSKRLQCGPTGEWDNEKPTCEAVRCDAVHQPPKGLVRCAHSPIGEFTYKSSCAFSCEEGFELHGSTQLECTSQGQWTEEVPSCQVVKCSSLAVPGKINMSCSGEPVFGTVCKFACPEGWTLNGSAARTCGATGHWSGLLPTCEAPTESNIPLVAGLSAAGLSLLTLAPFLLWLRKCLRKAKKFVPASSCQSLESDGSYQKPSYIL

CN(CCO)S(=O)(=O)C(F)(F)C(F)(F)C(F)(F)C(F)(F)C(F)(F)C(F)(F)C(F)(F)C(F)(F)F
active: [5] 4.94 µM
inactive: [1] | [2] | [3] | CD40, CD40 (gene 958) | [4] | [5] | [6] | [7] | [8] | [9]

COCN(COC)c1nc(N(COC)COC)nc(N(COC)COC)n1
not listed: [6]
inactive: all other assays above

OCC(CO)(CBr)CBr
not listed: [6]
inactive: all other assays above

O=C(CCCN1CCC(O)(c2ccc(Cl)cc2)CC1)c1ccc(F)cc1
active: [4] 1.67 µM | [8] 29 µM
not listed: [6]
inactive: all other assays above

Oc1c(Cl)cc(Cl)cc1Sc1cc(Cl)cc(Cl)c1O
inactive: [9]
active: [1] 2.23 µM and 2.57 µM | [2] 1.88 µM and 2.08 µM | [3] 3.48 µM and 3.57 µM | CD40, CD40 (gene 958) 14.2 µM | [4] 35.1 µM and 31.9 µM | [5] 36.5 µM and 33.4 µM | [7] 35.4 µM and 35.6 µM | [8] 31.4 µM and 30.1 µM | [9] 20 µM

O=C1OC2(c3ccccc31)c1cc(I)c(O)c(I)c1Oc1c2cc(I)c(O)c1I
inactive: [5]
active: [1] 3.51 µM | [2] 14.9 µM | [3] 9.05 µM | CD40, CD40 (gene 958) 8.71 µM | [4] 8.58 µM | [7] 9.13 µM | [8] 6.33 µM | [9] 3.14 µM

O=P(O)(O)CCC(F)(F)C(F)(F)C(F)(F)C(F)(F)C(F)(F)C(F)(F)F
not listed: [6]
inactive: all other assays above

CCCCC(CC)C(=O)O (centres undefined)
not listed: [6]
inactive: all other assays above

NC(=NCCCCCCN=C(N)/N=C(\N)Nc1ccc(Cl)cc1)/N=C(\N)Nc1ccc(Cl)cc1
inactive: [9]
active: [1] 6.01 µM | [2] 2.67 µM | [3] 4.99 µM | CD40, CD40 (gene 958) 5.33 µM | [5] 2.36 µM | [6] 5.33 µM | [7] 4.94 µM | [8] 4.95 µM

CC[N+](CC)(CC)Cc1ccccc1
not listed: [6]
inactive: all other assays above

O=C1c2ccc(O)c(O)c2C(=O)c2c(O)ccc(O)c21
not listed: [6]
inactive: all other assays above

OCCN1CN(CCO)CN(CCO)C1
inactive: [1] | [2] | [3] | [9]
active: CD40, CD40 (gene 958) 36 µM | [4] 29.9 µM | [5] 28.2 µM | [7] 31.4 µM | [8] 13.1 µM

COc1cccc(O)c1
not listed: [6]
inactive: all other assays above

CC(=O)Nc1ccc(O)cc1
not listed: [6]
inactive: all other assays above

C=CC(=O)OCCC(F)(F)C(F)(F)C(F)(F)C(F)(F)C(F)(F)C(F)(F)C(F)(F)C(F)(F)F
active: [2] 12.6 µM and 8.83 µM
not listed: [6]
inactive: all other assays above

COC1=CC(=O)C[C@@H](C)[C@]12Oc1c(Cl)c(OC)cc(OC)c1C2=O
active: [1] 0.119 µM | [2] 0.572 µM
not listed: [6]
inactive: all other assays above

Oc1cc2ccccc2cc1O
not listed: [6]
inactive: all other assays above

C=CC(=C)CC/C=C(\C)CCC=C(C)C
not listed: [6]
inactive: all other assays above

N=C(N)c1ccc(OCCCCCOc2ccc(C(=N)N)cc2)cc1
active: [5] 12.7 µM | [7] 17.5 µM
not listed: [6]
inactive: all other assays above

CS(=O)(=O)c1ccc([C@@H](CC2CCCC2)C(=O)Nc2cnccn2)cc1Cl
not listed: [6]
inactive: all other assays above

CN(C)CCOC(c1ccccc1)c1ccccc1
not listed: [6]
inactive: all other assays above

CCCCc1oc2ccccc2c1C(=O)c1cc(I)c(OCCN(CC)CC)c(I)c1
active: [1] 11.9 µM | [2] 6.54 µM | [3] 9.85 µM | CD40, CD40 (gene 958) 13.9 µM | [4] 24.2 µM | [5] 25.9 µM | [7] 19.1 µM | [8] 26.1 µM
inactive: [9]

Cc1[nH]nc2c1N=C(c1ccccc1Cl)c1cc([N+](=O)[O-])ccc1N2
inactive: [1] | [3]
active: [2] 4.48 µM | CD40, CD40 (gene 958) 4.82 µM | [4] 6.04 µM | [5] 7.23 µM | [7] 4.2 µM | [8] 5.17 µM | [9] 2.36 µM

COc1cc(OC)nc(NC(=O)NS(=O)(=O)Nc2ccccc2C(=O)N(C)C)n1
active: [5] 0.055 µM | [7] 0.0637 µM
not listed: [6]
inactive: all other assays above

C=CC(C)(CCC=C(C)C)OC(C)=O (centres undefined)
active: [2] 30.4 µM | [3] 31.2 µM
not listed: [6]
inactive: all other assays above

CCC(C)c1ccccc1O (centres undefined)
active: [9] 3.28 µM
not listed: [6]
inactive: all other assays above

O=C(NCc1ncc(C(F)(F)F)cc1Cl)c1c(Cl)cccc1Cl
not listed: [6]
inactive: all other assays above

OCC(F)(F)C(F)(F)C(F)(F)C(F)(F)C(F)(F)C(F)(F)C(F)(F)C(F)(F)C(F)(F)C(F)(F)C(F)(F)F
active: [7] 186 nM and 202 nM | [9] 42.7 nM and 227 nM
not listed: [6]
inactive: all other assays above

Cc1ccc(N=Nc2c(O)ccc3ccccc23)c(C)c1
not listed: [6]
inactive: all other assays above
